A selection: hits, their analogues and other compounds. The true share with any hit is near 2.7%.
PP5 inh: blocks human protein phosphatase 5 activity; 320,000 compounds, 0.18% hits; P53041; purified PP5c, OMFP substrate fluorescence; inhibition, % at 6.7 µM;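 active means inhibition above the campaign's mean inhibition across all tested compounds plus 3 SD, cut at about 9.5% in these data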;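 further: 0% = DMSO only and 100% = 100 µM cantharidin control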
Target sequence (P53041 whole entry, looked up): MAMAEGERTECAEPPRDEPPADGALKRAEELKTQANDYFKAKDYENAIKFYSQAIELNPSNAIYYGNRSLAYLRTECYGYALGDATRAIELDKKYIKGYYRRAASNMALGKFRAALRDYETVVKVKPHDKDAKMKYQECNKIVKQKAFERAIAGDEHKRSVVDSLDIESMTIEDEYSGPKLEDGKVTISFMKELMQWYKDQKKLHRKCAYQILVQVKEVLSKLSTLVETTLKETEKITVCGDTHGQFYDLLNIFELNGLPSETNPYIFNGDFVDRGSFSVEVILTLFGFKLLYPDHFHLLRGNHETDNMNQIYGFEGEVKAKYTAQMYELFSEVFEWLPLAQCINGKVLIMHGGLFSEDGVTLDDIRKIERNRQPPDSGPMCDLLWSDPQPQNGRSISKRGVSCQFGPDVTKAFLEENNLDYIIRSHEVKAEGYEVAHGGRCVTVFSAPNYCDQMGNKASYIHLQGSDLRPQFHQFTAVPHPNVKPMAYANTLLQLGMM
ANO1 block: blocks the mouse calcium-activated chloride channel TMEM16A; 310,000 compounds, 1.2% hits; HEK293 TMEM16A/YFP iodide influx fluorescence, ionomycin; Q8BHY3; AID 588511; normalized B-score (activity score, 25-100; higher = stronger inhibition) at 10 µM;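 active means ratio plate-corrected score three or more library SD toward inhibition, starting fluorescence score within five deviations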;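 further: score derived from kinetic fluorescence span divided by baseline fluorescence per well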
TMEM16A act: activates or potentiates the mouse TMEM16A chloride channel; Q8BHY3; 340,000 compounds, 0.3% hits; B-score at 10 µM; AID 623877; HEK293 TMEM16A/YFP-H148Q/I152L, iodide quench fluorescence; stronger effect = lower value;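 active means fluorescence-ratio B-score plate-corrected deviation score at least 3 library SD below zero, with starting fluorescence score within 5 deviations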;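 further: channel opened by trigger with iodide after compound preincubation; score built on the fluorescence ratio of max minus min over baseline; more negative score means more quench and so TMEM16A activation or potentiation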
DNA FID counter: fluorescent intercalator displacement, NS3 helicase counter-screen; AID 1845; 290,000 compounds, 0.17% hits; inhibition, % at 7.9 µM; DNA fluorescent intercalator displacement, fluorescence; in the data active means inhibition above about 37%;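 further: 0% = vehicle and 100% = reference compound; higher means more ethidium bromide displaced from hairpin DNA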
PREPL inh: inhibits the human prolyl oligopeptidase-like enzyme | recombinant PREPL, fluorescence polarization activity-based probe | inhibition, % at 5.96 µM | 320,000 compounds, 0.68% hits | AID 2751; in the data active means inhibition above about 43%;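 further: 0% = enzyme with DMSO and 100% = wells lacking enzyme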
PP1 counter: counter-screen for PP5 inhibitors: inhibitors of human PP1-alpha. P62136. purified PP1alpha, OMFP fluorescence. inhibition, % at 6.7 µM. 320,000 compounds, 0.9% hits;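 active means inhibition above the mean inhibition of all tested compounds plus 3 SD, computed separately for each screening campaign, cut at about 15% in these data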
Numbers without * were called inactive; i = inactive; x = not tested or not shown.

SMILES | PP5 inh | ANO1 block | TMEM16A act | DNA FID counter | PREPL inh | PP1 counter
COc1ccc(OC)c2sc(N(CCN(C)C)C(=O)/C=C/c3cccs3)nc12 | 3 | i | -32* | 44* | 40 | 5
O=C1/C(=C/c2ccsc2)N2CCC1CC2 | 1 | i | i | 0 | 0 | -1
O=C(CSc1nc(C2CC2)nc2ccccc12)Nc1ccccc1 | 4 | i | i | -21 | -11 | 8
C=CC[n+]1c(-c2ccc(OC)c(OC)c2)csc1NNC(=O)Nc1ccccc1 | 1 | 100* | i | -18 | 16 | -2
O=C(Nn1cnc2ccccc2c1=O)c1c(F)cccc1F | -1 | i | i | -2 | -6 | 0
CCCNC(=O)Cn1c(=O)/c(=C\c2ccc(-c3cccc([N+](=O)[O-])c3)o2)s/c1=C\C(=O)C(C)(C)C | 2 | i | i | -3 | 19 | 16*
O=CNc1c(Br)cc2c(c1Br)Cc1cc(Br)ccc1-2 | x | x | i | x | x | x
O=C(NCc1ccco1)C1CC(O)CN1C(=O)Nc1ccccc1 (stereo unspecified) | 3 | i | i | -5 | 15 | 2
Cn1nnnc1SCC(=O)N1CCN(S(=O)(=O)c2ccc(Cl)cc2)CC1 | 2 | i | i | -7 | -2 | -4
O=C(CCCN1C(=O)/C(=C\c2ccccc2)SC1=S)Nc1ccc(C(=O)O)cc1 | 0 | i | i | -17 | 2 | 2
O=C(NCC1CCCO1)c1ccc(CNS(=O)(=O)c2cccc(Cl)c2)cc1 (stereo unspecified) | -2 | i | i | -15 | -7 | 8
COc1ccc(CNCCc2ccc(Cl)cc2)cc1OCc1ccccc1 | 2 | 100* | i | 24 | -59 | 2
Cc1ccc2nc(-c3ccc(NC(=O)CSc4nc(N)cc(=O)[nH]4)cc3)sc2c1 | -2 | i | i | -15 | -14 | 16*
CC(C)(C)N(Cc1ccccc1)C(=O)COC(=O)C1CCN(c2ccc(C(F)(F)F)cn2)CC1 | 7 | x | -44* | x | 24 | 2
O=C(NCc1ccccc1)C(=O)Nc1nc(C23CC4CC(CC(C4)C2)C3)cs1 | 2 | i | i | -6 | -4 | -2
c1ccc(-c2noc(CN3CCCC(OCc4ccccn4)C3)n2)cc1 (stereo unspecified) | -2 | i | i | 60* | -41 | -3
O=C(Cn1cc(C(=O)COc2ccccc2)c2ccccc21)NCc1ccco1 | -1 | i | i | -20 | -6 | 17*
Cc1cc(N2CCN(C(=O)c3cccs3)CC2)c(F)cc1[N+](=O)[O-] | 0 | i | i | -12 | 15 | -2
CC(C)(C)N1C(=O)Cc2c1nc(N)c1c(N)nc(N3CCCCC3CO)c(C#N)c21 (stereo unspecified) | 15* | i | i | 7 | 39 | 11
Cc1cc(NC(=S)N(Cc2ccc(Br)cc2)Cc2ccc(C(=O)O)cc2)ccc1Cl | 5 | 25* | i | -18 | -12 | 16*
Cc1ccc(S(=O)(=O)Nc2nc(-c3ccc(F)cc3)cs2)cc1 | 2 | i | i | -39 | -7 | -2
CCOc1ccc(/C=N/NC(=O)Cc2ccccc2)cc1CN1CC2CC(C1)c1cccc(=O)n1C2 (stereo unspecified) | 6 | x | i | x | 26 | -2
CCCCNC(=S)NCCN1CCN(C(=S)NCCCC)CC1 | -2 | i | i | 4 | -2 | -2
CS(=O)c1nc(-c2ccc(Br)cc2)cc(-c2ccccc2)c1C#N (stereo unspecified) | 3 | 100* | i | -13 | -1 | -2
C=C(C(=O)Oc1ccccc1C(C)(C)C)c1ccccc1 | 2 | x | x | x | 7 | -1
SMILES | PP5 inh | ANO1 block | TMEM16A act | DNA FID counter | PREPL inh | PP1 counter
O=C(c1ccccc1)N1CCN(C(=O)C2CC2)CC1 | 0 | i | i | -2 | -2 | 2
C=CCN(C(=O)C1=NN(C2CCS(=O)(=O)C2)C(=O)CC1)c1nc(-c2ccc([N+](=O)[O-])cc2)cs1 (stereo unspecified) | 0 | i | -4.7* | -19 | 20 | 0
Cc1cc(NC(=O)COC(=O)C2CC2)ccc1Br | 5 | x | i | x | 5 | -2
COc1ccc(/C=C/C(=O)NCCCc2ccccc2)cc1 | 3 | i | i | -24 | -8 | -3
Cc1ccnc(NC(=O)CCCc2c[nH]c3ccccc23)c1 | 0 | i | i | -18 | 7 | 4
O=C(CCCN1C(=O)/C(=C/c2ccccc2Cl)SC1=S)NNC(=O)c1ccccc1Cl | 4 | i | i | -7 | -22 | 17*
COc1cc(S(=O)(=O)N2CCOCC2)ccc1NC(=O)COC(=O)c1ccc(Cl)nc1 | x | x | i | x | 7 | x
Cc1cccc(N2CCN(C(=S)Nc3ccc4nc(N5CCN(C)CC5)cc(C)c4c3)CC2C)c1 (stereo unspecified) | 1 | i | i | 47* | 35 | 1
Cc1ccc(C(=O)Nc2cccc(NC(=O)c3cccs3)c2)c(C)c1 | 4 | i | i | -14 | -10 | 3
O=C(Nc1ccccc1)Nc1ccc2nnsc2c1 | 4 | 100* | i | 5 | 7 | -3
CC(C)(C)OC(=O)NCCCCCc1nnc(SCc2c(F)cccc2Cl)o1 | 5 | 100* | i | -49 | 4 | 6
Cc1ccc(S(=O)(=O)N(CC(=O)N2CCC(C)CC2)c2cccc(C)c2)cc1 | 1 | 25* | i | -37 | 5 | 1
Oc1ccc(-c2n[nH]c(C(F)(F)F)c2-c2ccccc2)c(O)c1 | 6 | 100* | i | 4 | -2 | 1
Nc1ccc2nc(N3CCOCC3)sc2c1 | 0 | i | i | 0 | 46* | -2
CCc1c(C)nc2cc(-c3ccccc3)[nH]n2c1=O | 1 | i | i | -4 | -2 | -3
Cc1ccc(-n2ncc3c(NCc4cccnc4)ncnc32)cc1C | 5 | 25* | i | -5 | 1 | -8
Cn1nnc2cc(C(=O)NC3CC3)ccc21 | 0 | i | -29* | -1 | -5 | -11
COc1ccc(/C=C2/CCc3ccccc3C2=O)cc1OC | 3 | i | i | -23 | 25 | 1
COCCCN1C(=O)C(O)=C(C(=O)c2ccc(C)o2)C1c1cccc(Br)c1 (stereo unspecified) | 2 | i | i | -19 | -3 | 18*
COC(=O)CCC(=O)OC1(C)C(=O)C2=CN(CCCCO)C(c3ccc(OC)cc3)=CC2=C(Br)C1=O (stereo unspecified) | 9 | i | x | -11 | 55* | 3
COc1ccc(C2c3c(c(C)c(C)oc3=O)Oc3c(C)c(C)oc(=O)c32)cc1 | 2 | x | i | x | 14 | 3
Cc1nn(C)c(C)c1NC(=O)CSc1nc(-c2ccccc2Cl)nc2c1cnn2-c1ccccc1 | 0 | i | i | -8 | -7 | 16*
CCN(CC(=O)Nc1c(F)cccc1F)C(=O)CCCc1cccs1 | 1 | x | -39* | x | 2 | -2

Screens (PubChem)
